# “And” between values parts separate entries of the source, which are not always exact repeats. Equal entries are not always repeated. Results filed as inconclusive are left out. A call without a number means that no potency is given here. Some structures have more than one record in an assay (separate samples or runs), and their calls can disagree. The source made the active and inactive calls. Calls follow the shape of the dose curve; as a rule, active = well fitted cell-killing curve with a large enough effect in the repeat runs; inconclusive = weak or mixed curves, or effect the other way; inactive = flat fitted curve, though single readings scatter.
# Assay: qHTS RealTime-Glo MT Cell Viability Assay in HEK293 cells - 24 hour (AID 1224886); also: nearly all actives have a fitted effect of over 50% in size
# Conditions: RealTime-Glo luminescence; series mostly up to 76.8 µM
# From the text: National Center for Advancing Translational Sciences [NCATS]
# NIH Chemical Genomics Center [NCGC]
# U.S. Environmental Protection Agency [EPA]
# National Institutes of Environmental Health Sciences [NIEHS]
# National Toxicology Program [NTP]
# U.S. Food and Drug Administration [FDA]
# Measure of cell viability is critical in the cell-base assay. Analysis of cell viability is necessary for the characterization of cell responses to cytotoxic drugs and environmental stress. A RealTime-Glo MT Cell Viability Assay to monitor cell viability in real time of continues cell culture during 40 hours of compound treatment was used to screen Tox21 10K library compounds in Hek293 cells. The RealTime-Glo MT Cell Viability Assay is a nonlytic, homogeneous, bioluminescent method to measure cell viability in real time using a simple, plate-based method. The assay involves adding NanoLuc luciferase and a cell-permeant prosubstrate to cells in culture. Viable cells reduce the proprietary prosubstrate to generate a substrate for NanoLuc luciferase. This substrate diffuses from cells into the surrounding culture medium, where it is rapidly used by the NanoLuc Enzyme to produce a luminescent signal. The signal correlates with the number of viable cells, making the assay well suited for cytotoxicity studies.
# Tox21 Assay Protocol Summary:
# The mixture of Hek293 cell suspension and reagents were dispensed at 600cells/6 ul/well in 1536-well tissue culture treated black solid bottom plates using a Multidrop dispenser. After the assay plates were incubated at a 37 C/5% CO2 incubator for 5 hours, 23 nL of compounds dissolved in DMSO, positive and negative controls was transferred to the assay plate by a pintool work station. The plates were incubated at 37 C for 40 hours. The luminescence intensity were measured at 0h, 8h, 16h, 24h, 32h and 40h time points using ViewLux plate reader during compound treatment.
# Potency is read from the fitted curve at half-maximal effect.
row,SMILES,Potency
1,NC(=O)CN1CCCC1=O,inactive
2,O=P(OCCCl)(OCCCl)OCCCl,inactive
3,CC(C)(c1ccc(OCC2CO2)cc1)c1ccc(OCC2CO2)cc1 (stereo not given),inactive
4,OCCOCCO,inactive
5,CCOP(=S)(OCC)OP(=S)(OCC)OCC,inactive
6,Nc1ccc2ccccc2c1,inactive
7,CN(C)c1nc(=O)n(C2CCCCC2)c(=O)n1C,inactive
8,O=[N+]([O-])c1ccc(Cl)c([N+](=O)[O-])c1,11.1 µM (active) and 12.3 µM (active)
9,Nc1ccc([N+](=O)[O-])cc1N,inactive
10,CCOP(=S)(OCC)SCSC(C)(C)C,inactive
11,C[N+](C)(C)CC(=O)O,inactive
12,CCOP(=S)(OCC)SCn1c(=O)oc2cc(Cl)ccc21,26.3 µM (active) and 21.9 µM (active)
13,C[C@]12CC[C@H]3[C@@H](CCC4=CC(=O)CC[C@@H]43)[C@@H]1CC[C@@H]2O,inactive
14,Oc1ccc(Cl)cc1Cl,inactive
15,CC(C)(O)C(=O)Nc1ccc([N+](=O)[O-])c(C(F)(F)F)c1,25.1 µM (active) and 17.9 µM (active)
16,OC(c1ccc(Cl)cc1)(c1cncnc1)c1ccccc1Cl (stereo not given),7.04 µM (active)
17,CC1(C)Cc2cccc(O)c2O1,inactive
18,CCCCCCCCCCCCCl,inactive
19,Cl,inactive
20,Clc1cccc(C(Cl)(Cl)Cl)n1,inactive

row,SMILES,Potency
1,O=C1C(Cl)=C(Cl)C(=O)c2ccccc21,6.19 µM (active) and 9.77 µM (active)
2,CC(C)CON=O,inactive
3,CC1=C(C(=O)Nc2ccccc2)SCCO1,inactive
4,COc1ccc(O)c(C(C)(C)C)c1,inactive
5,CC(C)COC(=O)c1ccccc1C(=O)OCC(C)C,inactive
6,Cc1ccc(N=CN(C)C=Nc2ccc(C)cc2C)c(C)c1,39.1 µM (active) and 38.9 µM (active) and inactive
7,O=S(=O)(O)C(F)(F)C(F)(F)C(F)(F)C(F)(F)C(F)(F)C(F)(F)C(F)(F)C(F)(F)F,inactive
8,COc1ccc(C=O)cc1OC,inactive
9,CC(C)(c1ccccc1)c1ccc(O)c(C(C)(C)c2ccccc2)c1,19.3 µM (active) and 30.9 µM (active)
10,CCCCOC(=O)COC(=O)c1ccccc1C(=O)OCCCC,inactive
11,CCCCC(C#N)(Cn1cncn1)c1ccc(Cl)cc1 (stereo not given),inactive
12,CNC(=S)S,inactive
13,COC(=O)Nc1nc2ccccc2[nH]1,inactive
14,CCCCOCCOC(C)=O,inactive
15,CNC(=O)CSP(=S)(OC)OC,inactive
16,ClC(Cl)(Cl)c1ccccc1,inactive
17,[Cl-].[Cl-].[Cl-].[Fe+3],inactive
18,CSc1nc(NC(C)C)nc(NC(C)C)n1,inactive
19,CC1CC(=O)O1 (stereo not given),inactive
20,C[N+](C)(C)CC(=O)[O-],inactive
